Inconclusive results are not listed. Activity calls are given as the source filed them. Calls follow the shape of the dose curve; as a rule, active = well fitted inhibition curve with a large enough effect; inconclusive = small, poorly fitted or top-dose-only effect; inactive = no such curve, though single readings can be large or run the other way.
Potency is read from the fitted curve at half-maximal effect.

This experiment in a line: InCell qHTS Assay for Inhibitors of the mTORC1 Signaling Pathway in MEF (Tsc2-/-, p53-/-) Cells: Hit Validation.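 Also: phospho-S6 Ser235/236 signal normalized to propidium iodide cell count per well; nearly all actives have a fitted effect of over 75% in size.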 The settings on record: phospho-rpS6 immunofluorescence, 24 h; activity change, negative = inhibition: at 38.3 µM (top of the series). For orientation: qHTS replaces the single test concentration by a dilution series.
In the case of `Cc1cccc(Nc2nnc(-c3ccc(C)c(S(=O)(=O)N4CCN(C)CC4)c3)c3ccccc23)c1`, the activity change, negative = inhibition was -100%.
Regarding `COc1ccc(OCC(O)Cn2c(=N)n(CCN3CCCCC3)c3ccccc32)cc1` (configuration not stated), the activity change, negative = inhibition was -100%.
For the compound `CCCSc1ncc(Cl)c(C(=O)Nc2ccc(S(=O)(=O)N3CCCCC3C)cc2)n1` (configuration not stated), the activity change, negative = inhibition was -100%.
For `CC(C)S(=O)(=O)c1oc(-c2cccs2)nc1S(=O)(=O)c1ccc(F)cc1`, the Potency is 1.47 µM (active).
For the compound `Cc1ccc(NC(=O)COc2ccc(-c3nn(C)c(=O)c4ccccc34)cc2)c(C)c1`, the activity change, negative = inhibition is -100%.
For `CCOC(=O)N1CCN(Cc2nc3cc(NC(=O)c4cccc(C)c4)ccc3n2C(C)C)CC1`, the activity change, negative = inhibition was -100%.
For the compound `Cc1ccc(C(=O)CC2(O)C(=O)N(Cc3ccccc3F)c3ccccc32)cc1` (configuration not stated), the activity change, negative = inhibition was -100%.
Turning to `O=C(CSc1cn(CC(=O)N2CCCC2)c2ccccc12)Nc1ccc(Cl)cc1`, the activity change, negative = inhibition is -100%.
Same read-out and setting: in the case of `CCN(CC)c1ccc(NC(=O)CN(C)S(=O)(=O)c2cccc3nsnc23)c(C)c1` it was -100%; in that of `Cn1nc(-c2ccc(OCC(=O)Nc3ccccc3)cc2)c2ccccc2c1=O`, -100%; in that of `Cc1nc2nncn2c(NCc2ccc(Cl)cc2)c1C`, -100%.
On the same count and under the same terms, the figure for `CCOc1cc(C(Nc2cc(C)ccn2)c2ccc3cccnc3c2O)ccc1OC` (configuration not stated) is -100%.
Consider `CCc1ccc(NC(=O)Cn2c(=O)n(-c3ccc(OC)cc3)c(=O)c3ccc(C(=O)NCc4ccc(C)cc4)cc32)cc1`, for which the Potency is 13.1 µM (active).
Turning to `CC(=O)Nc1ccc(NC(=O)c2nc(S(=O)(=O)Cc3ccc(F)cc3)ncc2Cl)cc1`, the Potency was 3.29 µM (active).
`COc1ccc(-n2ncc3c(NCCCOC(C)C)ncnc32)cc1`: the activity change, negative = inhibition is -100%.
Consider `CCCN1C(=O)C(Cc2nc3ccccc3c(=O)n2CC)c2ccccc21` (configuration not stated), for which the activity change, negative = inhibition was -100%.
Turning to `Cc1ccc(CNS(=O)(=O)c2cc(C(=O)Nc3cccc(C(F)(F)F)c3)ccc2F)cc1`, the activity change, negative = inhibition was -100%.
Turning to `CCN(C(=O)C(NS(=O)(=O)c1ccc(Br)s1)c1ccccc1)c1ccc(C)c(C)c1` (configuration not stated), the activity change, negative = inhibition was -15.2%.
With `O=c1c(-c2cc(-c3ccc(F)cc3)nc3c2COc2ccc(Cl)cc2-3)coc2ccc(F)cc12`, the activity change, negative = inhibition is -100%.
For `Cc1cccc(C2C=C(c3ccc(C)c(C)c3)Nc3nnnn32)c1` (configuration not stated), the activity change, negative = inhibition is -17.1%.
Turning to `CCOC(=O)c1c(C)[nH]c(CCC(=O)Nc2cc(C)ccc2OC)c1C`, the activity change, negative = inhibition is -100%.
Consider `CCOC(=O)N1CCN(Cc2nc3cc(NC(=O)c4ccccc4OC)ccc3n2C(C)C)CC1`, for which the activity change, negative = inhibition was -100%.

The values above are taken from PubChem BioAssay AID651791 (National Center for Advancing Translational Sciences (NCATS), 2012).
